# Assay outcomes: PubChem, National Center for Advancing Translational Sciences (NCATS)
# BRCT PPI green = qHTS Assay for Inhibitors of BRCT-Phosphoprotein Interaction (Green Fluorophore); Potency, µM (doses to about 76.9 µM), for the others: at the top dose activity change, negative = inhibition, actives largely listed as inhibitors; AID 875, 2007; BRCA1 BRCT-phosphopeptide binding, green fluorescence polarization; 75,000 compounds, 0.05% hits;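 further: potency means the concentration at half of the fitted maximal effect; plate controls were peptide without protein for full effect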
#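 Fluorescence polarization: His-tagged BRCT (~35 kDa BRCA1 C-terminus, 250 nM) bound to 100 nM fluorescein-labeled phosphorylated 10-aa BACH1 peptide, pH 7.3 phosphate buffer with DTT and Tween 20. Compounds incubated 12 min at room temperature; inhibition read as lowered polarization.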
# BRCT inh red = qHTS Assay for Inhibitors of BRCT-Phosphoprotein Interaction (Red Fluorophore). BRCT-phosphopeptide binding, red fluorescence polarization. Potency, µM (top dose mostly 76.9 µM), for inactives: top-dose activity change, negative = inhibition, most hits filed as inhibitors. 75,000 compounds, 0.03% hits. AID 892, 2007. Breast cancer type 1 susceptibility protein (Homo sapiens), P38398; further: on the % scale 0 is the no-effect control and ±100 the full control effect
#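 Rhodamine-labelled pBACH1 10-mer (100 nM) bound to BRCT domain (100 nM) at pH 7.3; compounds incubated 12 min room temperature, polarization read. Free peptide defines full inhibition; unlabelled decapeptide titrated as control.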
# ALOX15 inhib = qHTS Assay for Inhibitors of 15-hLO (15-human lipoxygenase); 74,000 compounds, 1.4% hits; purified 15hLO-1, xylenol orange hydroperoxide absorbance; Potency, µM (series often up to 57.1 µM), without a hit: top-dose activity change, negative = inhibition, most hits filed as inhibitors; further: potency means the concentration at half of the fitted maximal effect; on the % scale 0 is the no-effect control and ±100 the full control effect; nearly all actives have a fitted effect of over 55% in size
# Target sequence (P16050 whole entry, looked up): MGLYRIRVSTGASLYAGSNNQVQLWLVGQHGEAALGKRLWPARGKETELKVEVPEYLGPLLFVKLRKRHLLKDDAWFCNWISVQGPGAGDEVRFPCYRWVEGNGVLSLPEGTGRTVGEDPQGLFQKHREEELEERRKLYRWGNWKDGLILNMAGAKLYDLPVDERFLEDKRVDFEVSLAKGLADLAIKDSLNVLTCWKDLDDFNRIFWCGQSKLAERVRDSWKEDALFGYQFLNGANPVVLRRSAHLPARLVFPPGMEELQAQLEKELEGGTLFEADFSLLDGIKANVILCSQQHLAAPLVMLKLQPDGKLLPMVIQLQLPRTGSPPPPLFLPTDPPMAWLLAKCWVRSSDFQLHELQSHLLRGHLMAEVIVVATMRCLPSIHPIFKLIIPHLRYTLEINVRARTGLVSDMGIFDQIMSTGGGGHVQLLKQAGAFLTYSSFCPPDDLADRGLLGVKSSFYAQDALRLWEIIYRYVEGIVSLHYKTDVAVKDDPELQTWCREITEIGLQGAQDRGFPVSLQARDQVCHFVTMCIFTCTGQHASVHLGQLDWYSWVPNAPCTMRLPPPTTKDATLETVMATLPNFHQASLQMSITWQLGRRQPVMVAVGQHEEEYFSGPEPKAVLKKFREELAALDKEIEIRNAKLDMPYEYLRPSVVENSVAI
#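 Purified human 15hLO-1 (40 nM final) in 25 mM Hepes pH 7.5, 0.01% Triton X-100 was preincubated with compound 15 min at room temperature, then reacted 6 min with 50 uM arachidonic acid; hydroperoxide detected by Fe-XO, 573/405 nm absorbance ratio.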
# TsaE inh = qHTS Assay for Inhibitors of YjeE | tRNA threonylcarbamoyladenosine biosynthesis protein TsaE (Escherichia coli (strain … | purified YjeE enzyme, qHTS inhibition assay | 71,000 compounds, 0.05% hits | Potency, µM | AID 605, 2007
#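 Fluorescence polarization of a BODIPY Texas Red–ADP probe (2 uM) bound to purified YjeE (10 uM) was read after 15 min room-temperature incubation with compounds. Loss of polarization marks inhibitors; ADP serves as titrated control.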
# Tau fil binding = qHTS Assay for Tau Filament Binding. Potency, µM (doses to about 57.1 µM), for the others: top-dose activity change, negative = inhibition. Microtubule-associated protein tau (Homo sapiens), P10636. 71,000 compounds, 2% hits. recombinant tau filaments, thioflavin S fluorescence, 15 h; filaments grown with octadecylsulfate alongside compound;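 further: potency means the concentration at half of the fitted maximal effect; on the % scale 0 is the no-effect control and ±100 the full control effect; actives lower thioflavin S fluorescence by blocking filaments or displacing dye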
#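 Read-out: ThS fluorescence, 450 nm excitation/510 nm emission; lower signal marks blocked filament formation or displaced dye. Tau at 1 uM with 30 uM ODS, 10 uM ThS, 5 mM DTT, 100 mM NaCl, 10 mM HEPES pH 7.4; 15 h, 37 C.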
# Pol III holo inh = qHTS Assay for Inhibitors of DNA Polymerase III Holoenzyme System. AID 603, 2007. 71,000 compounds, 0.25% hits. Potency, µM (doses to about 57.1 µM), without a hit: at the top dose activity change, negative = inhibition. reconstituted DNA polymerase III holoenzyme replication, biochemical; further: potency means the concentration at half of the fitted maximal effect; on the % scale 0 is the no-effect control and ±100 the full control effect
#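 Reconstituted *E. coli* holoenzyme (0.35 nM Pol III, 1 nM beta, 154 nM SSB, 2 nM primase) was preincubated with compound for 15 min at RT. Synthesis on 1.4 nM ssM13Gori ran 35 min, then was stopped with PicoGreen/EDTA and read as dsDNA fluorescence.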
# Numbers without * were called inactive; i = inactive; ? = inconclusive; . = not tested or not shown; ! = repeats disagree; [ ] = remark or other dose. Only some compounds are listed: those with a hit (about 3.1% of all), similar ones and a draw of the others. The call rests on the fitted dose curve; in most records, active means well fitted curve in the direction sought with a large enough effect; inconclusive means small, poorly fitted or top-dose-only effect, or another doubt; inactive means no such curve, though single readings can be large; an effect the other way counts as inactive or inconclusive.
SMILES,BRCT PPI green,BRCT inh red,ALOX15 inhib,TsaE inh,Tau fil binding,Pol III holo inh
COC(=O)C1=C(C)NC(C)=C(C(=O)OCCN(C)Cc2ccccc2)[C@H]1c1cccc([N+](=O)[O-])c1,-0.7%[34.4 µM],-0.2%[34.4 µM],-1.4%[25.6 µM],i,10µM*,4.5%[25.6 µM]
CCCN[C@@H](C)C(=O)Nc1ccccc1C,-6.3%[34.4 µM],1.8%[34.4 µM],6.0%[25.6 µM],i,0.5%[25.6 µM],-5.2%[25.6 µM]
O=C1CC(/C=C/c2ccco2)=Nc2ccccc2N1,-11.3%,?,5.01µM*,i,259.9%,?
CCOc1ccc(/C=C/C(=O)c2cccs2)cc1,-4.6%,0.5%,-3.3%[25.6 µM],.,.,.
O=C(O)CCC(=O)c1ccc(-c2ccccc2)cc1,0.5%[3.08 µM],-1.7%,2.7%,i,-1.6%[25.6 µM],-6.6%[25.6 µM]
COc1cc2cc(C(c3nnnn3C3CCCC3)N3CCc4ccccc43)c(=O)[nH]c2cc1OC (stereo not drawn),25.9%,-1.3%,20µM*,i,-1.4%,?
O=C(N1CCN(c2ccccc2)CC1)C12CC3CC(CC(C3)C1)C2,-1.7%,-1.8%,1.1%,i,-9.5%,-5.1%
CCOC(=O)c1cnc2c(C#N)c(C)nn2c1-c1ccccc1,0.6%,0.1%,?,i,15.8µM*,-5.7%
O=c1c(-c2ccc(F)c(F)c2)nc2cncnc2n1Cc1ccccc1,0.7%,-2.3%,-3.3%,i,12.6µM*,-6.3%
CN(C)c1ccc(NC(=O)Nc2cccc(Cl)c2)cc1,-3.6%,2.0%,-13.9%,i,5.01µM*,0.7%
Oc1ccc2[nH]ccc2c1,2.1%,0.0%,?,i,20µM*,-2.1%
CCc1ccc2oc(-c3cc(N=Cc4cccc(OC)c4O)ccc3O)nc2c1,-2.2%,-1.0%,-8.6%,i,12.6µM*,-2.6%
CCc1cc(C(=O)COc2ccccc2F)c(O)cc1O,4.1%,-0.4%,12.6µM*,i,-18.2%,-1.0%
COc1cccc2c(=O)n(CC(=O)N3CCCc4ccccc43)ccc12,-1.6%,-1.2%,-5.8%,i,12.6µM*,0.2%
N#CC1=C2SCN(c3ccc(F)cc3)CN2C(=O)CC1c1cccc(F)c1 (stereo not drawn),-1.6%,0.1%,?,i,-17.2%,-3.5%
O=c1c(-c2ccc(Cl)cc2)nc2cncnc2n1Cc1ccccc1,-2.5%,-3.2%,-16.6%,i,?,-1.3%
CCCC(=O)N1CCN(c2ccc(NC(=O)c3ccccc3)cc2)CC1,-1.7%,1.5%,-10.1%,i,-26.7%,-7.6%
N#CC1=C(SCC(=O)NC2CC2)NC(=O)C(C#N)C12CCCCC2 (stereo not drawn),-1.5%,-1.2%,-9.8%,i,13.1%,-1.9%
CN(C)c1ccc(-c2ccc3ncnc(N(C)Cc4ccco4)c3c2)cc1,-0.5%,-1.1%,-18.8%,i,20µM*,-4.5%
O=C(O)c1cccc(-n2cccc2/C=N/O)c1,-3.3%,-4.9%,-24.5%,i,0.5%,15.8µM*
Cc1csc(-c2coc3cc(O)cc(C)c3c2=O)n1,2.3%,0.2%,15.8µM*,i,10.1%,-7.4%
CCOc1ccc(-c2cc(C(=O)N/N=C/c3ccc(O)c(OC)c3)[nH]n2)cc1,-2.7%,1.0%,-28.2%,.,.,.
N#CC1=C(N)n2c(s/c(=C\c3ccco3)c2=O)=C(C#N)C1c1ccco1 (stereo not drawn),-0.4%,-2.7%,-26.8%,i,-8.9%,-12.8%
Oc1c(Cl)cc(Cl)cc1Sc1cc(Cl)cc(Cl)c1O,-2.1%[3.08 µM],-4.0%,15.8µM*,i,?,-9.3%
COc1cc(OC)c2cc(-c3ccncc3)cnc2c1,11.7%,-3.5%,?,i,47.3%,-19.5%
